Out of some 5,500 compounds screened, about 2,000 (36%) were called active. About 18% were inconclusive and are not listed. Cut-off read from the data, not from the text of the source: active = normalized growth mostly below about 0.91 (no sharp cut-off); inconclusive = no clear call, values can overlap the other calls; inactive = mostly above about 0.92. Some of the results follow.
Assay: chemical genetic growth profiling, strain panel (AID 1159580);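 note: tested at 20 µM; growth read once vehicle control cultures reached saturation at 30 °C; 1 = growth at the plate median or of vehicle wells; lower values mean less growth of the strain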
Conditions: S. cerevisiae deletion strains, growth OD
[1] = locus YHR030C, strain SLT2, hits give low values
[2] = locus YHR079C, strain IRE1, hits give low values
[3] = locus YJL095W, strain BCK1, hits give low values
[4] = locus YJR066W, strain TOR1, hits give low values
[5] = locus YLR113W, strain HOG1, hits give low values
[6] = locus YNL183C, strain NPR1, hits give low values
[7] = locus YOR231W, strain MKK1, hits give low values
[8] = locus YPL256C, strain CLN2, hits give low values

Measured: normalized growth

CSc1ccc(C(=O)c2[nH]c(=O)[nH]c2C)cc1
inactive: locus YAL013W, strain DEP1, hits give low values 0.943 | locus YAL040C, strain CLN3, hits give low values 1.06 | locus YCL061C, strain MRC1 (second series), hits give low values 0.991 | locus YDR363W, strain ESC2, hits give low values 0.934 | locus YER002W, strain NOP16, hits give low values 0.978 | locus YGR078C, strain PAC10, hits give low values 1 | locus YMR307W, strain GAS1, hits give low values 1.01 | locus YNL128W, strain TEP1, hits give low values 0.981 | locus YNL175C, strain NOP13, hits give low values 0.985 | locus YNL197C, strain WHI3, hits give low values 0.994 | locus YNL224C, strain SQS1, hits give low values 0.994 | locus YOR083W, strain WHI5 (second series), hits give low values 0.96

CC[C@@H]1OC(=O)C[C@@H](O)[C@H](C)[C@@H](O[C@@H]2O[C@H](C)[C@@H](O)[C@H](N(C)C)[C@H]2O)[C@@H](CCN2C[C@H](C)C[C@H](C)C2)C[C@@H](C)C(=O)/C=C/C(C)=C\[C@@H]1CO[C@@H]1O[C@H](C)[C@@H](O)[C@@H](OC)[C@H]1OC
inactive: locus YAL021C, strain ccr4, hits give low values 1 | locus YAL026C, strain drs2, hits give low values 0.994 | locus YAL030W, strain snc1, hits give low values 0.996 | locus YBL061C, strain skt5, hits give low values 0.99 | locus YBR009C, strain hhf1, hits give low values 1 | locus YBR023C, strain chs3, hits give low values 0.997 | locus YBR171W, strain sec66, hits give low values 1.01 | locus YBR231C, strain swc5, hits give low values 0.986 | locus YBR279W, strain paf1, hits give low values 0.982 | locus YCL011C, strain gbp2, hits give low values 0.971 | locus YCL016C, strain dcc1, hits give low values 0.967 | locus YCL069W, strain vba3, hits give low values 1.02 | locus YCR088W, strain abp1, hits give low values 1.01 | locus YDL005C, strain med2, hits give low values 0.994 | locus YDL040C, strain nat1, hits give low values 0.996 | locus YDR001C, strain nth1, hits give low values 1.01 | locus YDR069C, strain doa4, hits give low values 0.992 | locus YDR137W, strain rgp1, hits give low values 1 | locus YDR159W, strain sac3, hits give low values 0.931 | locus YDR195W, strain ref2 0.972 | locus YDR297W, strain sur2, hits give low values 1.01 | locus YDR334W, strain swr1, hits give low values 0.995 | locus YDR335W, strain msn5, hits give low values 1.01 | locus YDR392W, strain spt3, hits give low values 0.887 | locus YEL003W, strain gim4, hits give low values 1.01 | locus YEL037C, strain rad23, hits give low values 1.01 | locus YEL061C, strain CIN8 (second series), hits give low values 1.01 | locus YER015W, strain faa2, hits give low values 1 | locus YER016W, strain bim1, hits give low values 0.993 | locus YER111C, strain swi4, hits give low values 1 | locus YER155C, strain BEM2 (second series), hits give low values 1 | locus YFR010W, strain ubp6, hits give low values 1 | locus YGL167C, strain pmr1, hits give low values 1 | locus YGL173C, strain kem1, hits give low values 0.981 | locus YGL227W, strain vid30, hits give low values 0.987 | locus YGL240W, strain doc1, hits give low values 0.975 | locus YGL253W, strain hxk2, hits give low values 1.01 | locus YHR013C, strain ard1, hits give low values 0.955 | locus YHR027C, strain rpn1, hits give low values 1 | [1] 0.978 | [2] 0.971 | locus YHR142W, strain chs7, hits give low values 0.983 | locus YJL092W, strain hpr5, hits give low values 1.01 | locus YJL095W, strain BCK1 (second series), hits give low values 0.996 | [3] 0.974 | locus YJL115W, strain asf1, hits give low values 1.01 | locus YJL129C, strain trk1, hits give low values 1 | locus YJL154C, strain vps35, hits give low values 1.02 | locus YJL164C, strain tpk1, hits give low values 1.03 | locus YJL166W, strain qcr8, hits give low values 1.02 | [4] 0.939 | locus YKL160W, strain elf1, hits give low values 0.974 | locus YKR026C, strain gcn3, hits give low values 0.997 | locus YKR091W, strain srl3, hits give low values 1 | locus YLL001W, strain dnm1, hits give low values 1 | locus YLL026W, hits give low values 0.993 | locus YLL041C, strain sdh2, hits give low values 1.01 | locus YLR027C, strain aat2, hits give low values 0.994 | [5] 1 | locus YLR221C, strain rsa3, hits give low values 0.99 | locus YLR258W, strain gsy2, hits give low values 0.992 | locus YLR262C, strain YPT6 (second series), hits give low values 1.03 | locus YLR320W, strain mms22, hits give low values 0.981 | locus YLR342W, strain FKS1, hits give low values 0.984 | locus YLR357W, strain rsc2, hits give low values 0.987 | locus YLR370C, strain arc18, hits give low values 0.99 | locus YLR384C, strain iki3, hits give low values 0.981 | locus YML120C, strain ndi1, hits give low values 1.01 | locus YMR058W, strain fet3, hits give low values 1 | locus YMR125W, strain sto1, hits give low values 0.996 | locus YMR129W, hits give low values 1 | locus YMR205C, strain PFK2, hits give low values 1.01 | locus YMR231W, strain pep5, hits give low values 1 | locus YNL071W, strain lat1, hits give low values 1.02 | [6] 0.955 | locus YNL209W, strain ssb2, hits give low values 1 | locus YNL248C, strain rpa49, hits give low values 1 | locus YNL322C, strain KRE1 (second series), hits give low values 0.997 | locus YNR049C, strain mso1, hits give low values 1 | locus YOR001W, strain rrp6, hits give low values 0.994 | locus YOR070C, strain gyp1, hits give low values 0.999 | locus YOR080W, strain dia2, hits give low values 1.01 | locus YOR083W, strain WHI5, hits give low values 0.943 | locus YOR106W, strain vam3, hits give low values 1.01 | [7] 0.976 | locus YOR265W, strain rbl2, hits give low values 1 | locus YOR270C, strain vph1, hits give low values 0.976 | locus YOR290C, strain snf2, hits give low values 0.978 | locus YPL051W, strain arl3, hits give low values 0.998 | locus YPL078C, strain atp4, hits give low values 0.991 | locus YPL106C, strain sse1, hits give low values 0.963 | locus YPL240C, strain hsp82, hits give low values 1 | [8] 0.952

Cc1noc(C)c1S(=O)(=O)Nc1csc(C(F)(F)F)c1-c1ccccc1
inactive: locus YAR019C, strain CDC15, hits give low values 0.976 | locus YBL105C, strain PKC1, hits give low values 0.982 | locus YBR135W, strain CKS1, hits give low values 0.983 | locus YBR136W, strain MEC1, hits give low values 0.978 | locus YBR160W, strain CDC28, hits give low values 0.982 | locus YDL017W, strain CDC7, hits give low values 0.979 | locus YDL028C, strain MPS1, hits give low values 0.973 | locus YDL101C, strain DUN1, hits give low values 0.97 | locus YDL108W, strain KIN28, hits give low values 0.985 | locus YDL132W, strain cdc53, hits give low values 0.977 | locus YDL214C, strain PRR2, hits give low values 0.997 | locus YDR052C, strain DBF4, hits give low values 0.979 | locus YDR054C, strain cdc34, hits give low values 0.973 | locus YDR226W, strain ADK1, hits give low values 0.979 | locus YDR477W, strain SNF1, hits give low values 1.04 | locus YER123W, strain YCK3, hits give low values 1.05 | locus YER133W, strain GLC7, hits give low values 1.02 | locus YFL009W, strain cdc4, hits give low values 0.969 | locus YFL029C, strain CAK1, hits give low values 0.979 | locus YFR003C, strain YPI1, hits give low values 0.983 | locus YFR019W, strain FAB1, hits give low values 1.01 | locus YFR028C, strain CDC14, hits give low values 0.97 | locus YGR040W, strain KSS1, hits give low values 1.04 | locus YGR052W, strain FMP48, hits give low values 1.12 | locus YGR092W, strain DBF2, hits give low values 1.02 | [1] 1.09 | [2] 1.06 | locus YHR082C, strain KSP1, hits give low values 1.08 | locus YHR205W, strain SCH9, hits give low values 1 | locus YIL147C, strain SLN1, hits give low values 0.975 | [3] 1.07 | locus YJL128C, strain PBS2, hits give low values 0.957 | locus YJL157C, strain FAR1, hits give low values 1.01 | locus YJR016C, strain ILV3, hits give low values 0.982 | locus YJR066W, strain TOR1 (second series), hits give low values 1.04 | [4] 1.07 | locus YKL048C, strain ELM1, hits give low values 0.973 | locus YKL067W, strain YNK1, hits give low values 1 | locus YKL101W, strain HSL1, hits give low values 0.978 | locus YKL193C, strain SDS22, hits give low values 0.976 | locus YKL203C, strain TOR2, hits give low values 1.08 | [5] 1.04 | locus YLR133W, strain CKI1, hits give low values 1.01 | locus YLR403W, strain SFP1, hits give low values 1.05 | locus YML070W, strain DAK1, hits give low values 1.04 | locus YMR001C, strain CDC5, hits give low values 0.971 | locus YMR205C, strain PFK2 (second series), hits give low values 0.995 | locus YMR277W, strain FCP1, hits give low values 0.98 | locus YNL006W, strain LST8, hits give low values 0.98 | locus YNL020C, strain ARK1, hits give low values 0.993 | locus YNL161W, strain CBK1, hits give low values 0.972 | [6] 1.06 | locus YNL207W, strain RIO2, hits give low values 0.978 | locus YNL222W, strain SSU72, hits give low values 0.98 | locus YNL307C, strain MCK1 (second series), hits give low values 1 | locus YOL078W, strain AVO1, hits give low values 0.978 | locus YOL136C, strain PFK27, hits give low values 1.02 | locus YOR061W, strain CKA2, hits give low values 0.985 | locus YOR119C, strain RIO1, hits give low values 1.02 | [7] 1.05 | locus YOR329C, strain SCD5, hits give low values 0.975 | locus YPL031C, strain PHO85, hits give low values 1.03 | locus YPL153C, strain RAD53, hits give low values 1.04 | locus YPL204W, strain HRR25, hits give low values 1.04 | locus YPL209C, strain IPL1, hits give low values 0.975 | [8] 1.01 | locus YPR025C, strain CCL1, hits give low values 0.98 | locus YPR106W, strain ISR1, hits give low values 0.981 | locus YPR111W, strain DBF20, hits give low values 0.97 | strain NNK1, hits give low values 0.964 | strain TSCII, hits give low values 0.983

Source: PubChem BioAssay AID1159580 (chemical genetic matrix, 2015)
